About 83,000 compounds went through this panel and 20% of them were active in at least one assay; those are over-represented in the sample as a whole.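 Method: cells in 96-well plates; compound added at one concentration; 48 h incubation; percent growth measured; values under 10 scored active.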 Values without a mark were called inactive. Active and inactive are the calls of the source.

Holding throughout (experiment): NCI-60 one-dose screen, 48 h (100 = growth as untreated, 0 = no growth, -100 = all killed)
Common to all, as to conditions: 10 µM unless noted

For experiment [1], the system named is HCT-15 colon.
Experiment [2] deals with HT29 colon.
Experiment [3] has as its system SNB-75 CNS.
The subject of experiment [4] is SNB-19 CNS.
The test system of experiment [5] is U251 CNS.
Experiment [6] concerns PC-3 prostate.
Experiment [7] concerns SK-MEL-5 melanoma.
Experiment [8] concerns UACC-62 melanoma.
Experiment [9] concerns LOX IMVI melanoma.
Experiment [10] concerns SK-MEL-28 melanoma.

As for `O=C1Cc2c(sc3c(F)cccc23)C(c2ccccc2[N+](=O)[O-])N1` (stereo not given), the growth in experiment [1] was 110%; in experiment [2] it was 112%; in experiment [3], 90%; in experiment [4], 100%; in [5], 85.2%; in experiment [6] it was 100%. Moreover, the growth was 97.3% in experiment [7], 87.2% in experiment [8], 97.7% in experiment [9] and 120% in experiment [10].

With `CCN(CCNc1ccc(C)c2sc3cc(Cl)ccc3c(=O)c12)CC(C)O` (stereo not given), the growth in experiment [1] was -42.8% (active); in [2], -28.5% (active); in experiment [3], 66.5%; in [4], 58.5%; in experiment [5], 18%; in experiment [6], 48.5%. Moreover, the growth is -98.1% (active) in experiment [7], -70.3% (active) in [8], -83.4% (active) in experiment [9] and -64.5% (active) in [10].

With `C[C@H]1[C@H](C)CC[C@]2(C(=O)O)CC[C@]3(C)C(=CC[C@@H]4[C@@]5(C)C/C(=C/c6cccnc6)[C@H](O)C(C)(C)[C@@H]5CC[C@]43C)[C@H]12`, the growth in experiment [1] was 2.04% [100 µM] (active); in experiment [2], -72.1% [100 µM] (active); in experiment [3] it was -3.83% [100 µM] (active); in experiment [4] it was 3.05% [100 µM] (active); in experiment [5], -57.2% [100 µM] (active); in experiment [6] it was 17.4% [100 µM]. Further, the growth was -64.4% [100 µM] (active) in [7], -70.3% [100 µM] (active) in experiment [8], -91.8% [100 µM] (active) in [9] and -49.1% [100 µM] (active) in experiment [10].

In the case of `C=C(C)[C@@H]1CC[C@]2(C(=O)NCCCN)CC[C@]3(C)[C@H](CC[C@@H]4[C@@]5(C)CC[C@H](O)C(C)(C)[C@@H]5CC[C@]43C)[C@@H]12`, the growth in experiment [1] was -22.1% [100 µM] (active); in experiment [2] it was 3.9% [100 µM] (active); in experiment [3], -51.6% [100 µM] (active); in [4] it was -29.5% [100 µM] (active); in experiment [5], -13.8% [100 µM] (active); in [6] it was -53.8% [100 µM] (active). Also, the growth was -23.9% [100 µM] (active) in experiment [7], -22.6% [100 µM] (active) in experiment [8], 1.37% [100 µM] (active) in [9] and -31.4% [100 µM] (active) in [10].

For the molecule `CCN(CC)CC(C)Nc1ccc(C)c2sc3ccccc3c(=O)c12` (stereo not given), the growth in [1] is 32.5%; in [2] it was 26.8%; in experiment [3] it was 40.3%; in experiment [4], 53.8%; in experiment [5] it was 37.4%; in experiment [6] it was 47.6%. The growth in experiment [7] is -68.1% (active); in experiment [8] it was 3.87% (active); in experiment [9] it was 23.3%; in [10], 38.9%.

As for `Cc1nc(-c2ccccc2)sc1CC#N`, the growth in experiment [1] is 102%; in experiment [2], 105%; in experiment [3], 113%; in [4], 103%; in experiment [5], 100%; in experiment [6], 108%. Further, the growth was 107% in experiment [7], 106% in experiment [8], 102% in experiment [9] and 120% in experiment [10].

With `O=C(Nc1cccc2cccnc12)c1cc(C(=O)c2ccc(Cl)cc2)n2ccc(-c3ccncc3)cc12`, the growth was 99.1% in experiment [1]; 100% in experiment [2]; 86.6% in experiment [3]; 104% in experiment [4]; 103% in [5]; 95.3% in experiment [6]. For the same molecule, the growth in [7] was 97.2%; in [8], 104%; in [9], 101%; in [10] it was 98.2%.

Take `O=c1c2c3c(sc2n2cnnc2n1Cc1ccccc1)CCCC3`: the growth was 93.4% in experiment [1]; 100% in experiment [2]; 111% in [3]; 99% in [4]; 102% in [5]; 99.7% in experiment [6]. Further, the growth in [7] was 98%; in experiment [8], 91.8%; in experiment [9], 97.6%; in [10] it was 116%.

For `CC[C@]12C=CCN3CC[C@@]4(c5ccc(OC)cc5N(C)[C@H]4[C@@](O)(C(=O)OC)[C@@H]1OC(=O)CCC(=O)O[C@H]1CC[C@H]4[C@@H]5CCC6=CC(=O)CC[C@@H]6[C@H]5CC[C@]14C)[C@@H]32`, the growth was 14.5% [100 µM] in [1]; -21.8% [100 µM] (active) in experiment [2]; -27.2% [100 µM] (active) in experiment [3]; 21.7% [100 µM] in experiment [4]; 10.8% [100 µM] in experiment [5]; 11.3% [100 µM] in experiment [6]. The growth in [7] is -95.3% [100 µM] (active); in experiment [8] it was -53.8% [100 µM] (active); in experiment [9] it was -29.5% [100 µM] (active); in [10] it was -7.77% [100 µM] (active).

On to `CCOC(=O)c1nc2c3ccccc3ccn2c1C(=O)OC`, for which the growth in experiment [1] is 97%; in [2], 90.1%; in experiment [3] it was 78.9%; in experiment [4] it was 91.4%; in [5], 96.2%; in experiment [6] it was 105%. The growth in experiment [7] was 96.6%; in [8], 89.4%; in [9] it was 109%; in experiment [10], 96.5%.

On to `CC(C)(C)c1cc(C(=O)N2CCC(C(=O)NCCN)CC2)cc(C(C)(C)C)c1`, for which the growth in [1] is 103%; in experiment [2] it was 80.5%; in experiment [3], 79.4%; in experiment [4] it was 88%; in [5], 88.2%; in experiment [6], 92.5%. For the same molecule, the growth is 95.4% in experiment [7], 89.3% in experiment [8], 99.6% in [9] and 101% in experiment [10].

Regarding `O=C1/C(=C/c2cccc(OCc3ccccc3)c2)Oc2cc(OCCN3CCCCC3)ccc21`, the growth in [1] is -37% (active); in experiment [2], 21%; in experiment [3], 76%; in experiment [4] it was 83.9%; in experiment [5] it was 61.1%; in experiment [6], 47.1%. The growth in experiment [7] was 78.6%; in experiment [8], 77.8%; in experiment [9], 32.1%; in experiment [10], 76.6%.

These data come from PubChem BioAssay (NCI).
